Bioassay records from PubChem.
Rows were chosen to be rich in hits. Some 18% of all compounds tested hit in one or more screens of this group.
TDP1 inh – TDP1 (human) enzyme inhibition. AID 485290. Q9NUW8. Potency, µM (series often up to 130 µM), without a hit: at the top dose activity change, negative = inhibition, hits mostly inhibitors. recombinant TDP1, AlphaScreen DNA substrate cleavage. 0.28% of 350,000 active; further: nearly all actives have a fitted effect of over 40% in size
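Enzyme-compound mixtures sat 15 min at room temperature, followed by a 5 min reaction with 15 nM final substrate and 10 min with AlphaScreen beads. Recombinant human Tdp1 was used at 1 nM final.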
TDP1 cell noCPT – qHTS for Inhibitors of human tyrosyl-DNA phosphodiesterase 1 (TDP1): qHTS in cells in absence of CPT | DT40 Tdp1-/- hTDP1 cells, no CPT, ATP luminescence, 48 h | Potency, µM (series often up to 46.2 µM), inactives show top-dose activity change, negative = growth inhibition, hits mostly inhibitors | 15% of 420,000 active | AID 686978, 2013; further: nearly all actives have a fitted effect of over 55% in size
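Seeded 400 DT40-hTDP1 cells/well (vehicle DMSO, no 20 nM CPT); pinned compounds; ≥48 hr at 37 °C; CellTiter-Glo luminescence as viability measure.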
VDR inhibitor – inhibitors of human vitamin D receptor. 0.93% of 400,000 active. VDR-SRC2-3 peptide fluorescence polarization, 2 h. P11473. Potency, µM, inactives show max response, negative = inhibition, usual class: inhibitors
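VDR–SRC2-3 interaction, FP format. Cmpds 23 nl via pintool, brief spin, 2 h ambient incubation.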
GCN5L2 inh – blocks human GCN5L2 histone acetyltransferase; Q92830; AID 504327; Potency, µM (top dose mostly 58.9 µM), for the others: top-dose activity change, negative = inhibition, actives largely listed as inhibitors; 0.21% of 390,000 active; GCN5L2 HAT assay, ThioGlo1 CoA-SH fluorescence
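Enzyme at 20nM final was mixed with library compounds for 15 min at room temperature. Peptide H3(1-25) at 75uM, acetyl-CoA at 70uM and ThioGlo1 at 50uM were then added. Plates were read immediately and after 20 min (Ex340nm/Em540nm).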
PLK1 PBD block – PLK1 (human) polo-box domain binding inhibition | P53350 | Plk1 PBD binding of FITC phosphopeptide, fluorescence polarization | Potency, µM, for the others: max response, negative = inhibition, most hits filed as inhibitors | 2.8% of 360,000 active | AID 720504; further: series mostly up to about 57 µM; nearly all actives have a fitted effect of over 65% in size
Target sequence (P53350 whole entry, looked up, the tested form may be a part): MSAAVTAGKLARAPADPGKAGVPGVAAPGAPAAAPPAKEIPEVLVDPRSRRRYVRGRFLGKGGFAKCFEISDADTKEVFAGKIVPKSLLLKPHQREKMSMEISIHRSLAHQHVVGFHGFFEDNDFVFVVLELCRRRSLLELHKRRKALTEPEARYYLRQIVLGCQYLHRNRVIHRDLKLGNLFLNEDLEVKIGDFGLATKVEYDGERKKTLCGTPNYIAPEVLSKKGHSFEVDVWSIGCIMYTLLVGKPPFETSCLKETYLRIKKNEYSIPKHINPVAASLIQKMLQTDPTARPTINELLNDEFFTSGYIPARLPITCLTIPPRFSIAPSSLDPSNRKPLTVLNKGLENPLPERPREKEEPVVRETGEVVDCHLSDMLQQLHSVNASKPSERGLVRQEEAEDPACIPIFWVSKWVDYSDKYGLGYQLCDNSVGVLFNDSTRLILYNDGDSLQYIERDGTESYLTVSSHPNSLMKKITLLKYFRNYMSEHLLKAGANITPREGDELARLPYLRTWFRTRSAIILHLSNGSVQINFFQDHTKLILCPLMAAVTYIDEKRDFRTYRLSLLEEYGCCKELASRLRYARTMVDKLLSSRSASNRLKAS
TDP1 cell CPT – DT40-hTDP1 cell growth loss with CPT; 12% of 420,000 active; AID 686979; chicken DT40 Tdp1-/-;hTDP1 cells + 20 nM CPT, ATP luminescence, 48 h; Potency, µM (series often up to 46.2 µM), inactives show at the top dose activity change, negative = growth inhibition, usual class: inhibitors; further: nearly all actives have a fitted effect of over 55% in size
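Cell growth measured by CellTiter-Glo luminescence after a minimum 48 h, 37 C compound exposure with 20 nM CPT in Tdp1-knockout DT40 cells stably expressing hTDP1, seeded 400/well; qHTS titration format.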
Starred values were filed as active, the others as inactive; ? = inconclusive; / = not tested or not shown; [ ] = dose if it differs, or a comment. The call rests on the fitted dose curve; in most records, active means well fitted curve in the direction sought with a large enough effect; inconclusive means small, poorly fitted or top-dose-only effect, or another doubt; inactive means no such curve, though single readings can be large; an effect the other way counts as inactive or inconclusive. On the % scale 0 is the no-effect control and ±100 the full control effect; potency means the concentration at half of the fitted maximal effect.

SMILES | TDP1 inh | TDP1 cell noCPT | VDR inhibitor | GCN5L2 inh | PLK1 PBD block | TDP1 cell CPT
COc1ccc(NC(=O)C(C)Sc2ccccc2)cc1 (stereo not given) | -3.6% | 3.0% | 0.0% | -6.9%[0.501 µM] | -0.3% | 8.6%
CC1(C)CC(N2CCCC2)=CC(=[N+]2CCCCC2)C1 | 2.3% | 0.259µM* | -15.3% | -11.7% | -18.2% | 0.411µM*
CN(C)CCN1C(=O)C(=O)/C(=C(/O)c2ccc(S(=O)(=O)N3CCOCC3)cc2)C1c1ccc(F)cc1 (stereo not given) | 3.4% | -0.7% | -5.0% | -22.5% | 2.3% | 13.7%
COCC(=O)Nc1cc(C(=O)N2CCc3c(Cl)cccc3C2)c2c(c1)nc(-c1ccncc1)n2C | / | 2.9% | / | / | / | 4.2%
COc1cccc(N2CCN(C(=S)Nc3cc(C)cc(C)c3)CC2)c1 | / | 6.51µM* | 20.5% | -18.7% | -1.5% | 6.51µM*
Cc1cc(-c2ccccc2)nc(N/N=C/c2cccnc2)n1 | 8.6% | -28.5% | 7.2% | -2.8% | -0.3% | -23.0%
O=C(NCC1CCC2(CCN(Cc3cccn3-c3ccc(Cl)cn3)CC2)O1)c1ccccc1 (stereo not given) | / | -7.1% | / | / | / | 0.3%
CSc1c(CC(=O)Nc2ccccc2)n(C)c2ccccc12 | / | ? | 8.9% | -2.0% | -7.0% | 14.6µM*
COc1cnc(-c2ccccn2)nc1Sc1c(Cl)cccc1Cl | 2.9% | 0.92µM* | -4.8% | -1.1% | -4.8% | 0.651µM*
C=CCN1C(=O)S/C(=C/c2ccc(Sc3nc4ccccc4[nH]3)o2)C1=O | 6.9% | 20.6µM* | 12.1% | -10.2% | -7.9% | 23.1µM*
Cc1c(C(=O)Nc2ccc(F)c(F)c2)oc2ccc(S(=O)(=O)N(C)C3CCCCC3)cc12 | 5.2% | 14.6µM* | 8.5% | -21.1% | / | 18.4µM*
CSc1ccc(-c2nc3cc(C)ccn3c2Nc2ccc(C)cc2)cc1 | 2.5% | ? | -4.2% | -4.2% | / | -22.7%
COc1cccc(-c2sc3ccc(OC)cc3c2C#CC2(O)CCCCC2)c1 | -6.0% | 23.1µM* | 0.8% | -22.4% | -15.3% | ?
O=C(Nc1cc2c3c(c1)CC(=O)N3CCC2)c1ccc(Cl)cc1 | -4.6% | ? | -7.7% | -4.4% | -6.7% | ?
CN(C)S(=O)(=O)c1ccc(C(=O)Nc2cc(S(=O)(=O)Nc3ccccc3Cl)ccc2N2CCCCC2)cc1 | 0.0% | 16.4µM* | -5.2% | -6.5% | ? | 8.2µM*
COC(=O)c1ccc(-c2nc(O)c(C)s2)cc1 | -2.7% | ? | 79.4µM* | 19.7% | 7.52µM* | -27.0%
Cc1cc(-c2ccccc2)nc(N/N=C/c2ccc(N(C)C)cc2)n1 | / | 14.6µM* | 3.1% | / | -6.4% | ?
Cc1cc(NC(=O)N2CCC(CN3CCCCCC3)CC2)ccc1Br | -3.7% | ? | 5.9% | 3.1% | / | ?
CN(Cc1ccccc1)CC(O)COc1ccc(CNCCc2cccnc2)cc1 (stereo not given) | 3.6% | ? | -8.9% | 2.9% | 3.3% | ?
COCc1cc(C)nc2sc3c(c12)NC(c1ccc(O)cc1)N(c1ccc(C)cc1)C3=O (stereo not given) | -2.3% | 18.4µM* | 3.2% | -8.8% | / | 18.4µM*
C[C@H]1CN([C@@H](C)CO)S(=O)(=O)c2ccc(Br)cc2O[C@H]1CN(C)C(=O)Cc1ccccc1 | / | ? | / | / | 0.5% | ?
Cc1ccccc1CSc1ncc(Cl)c(C(=O)NCc2ccccc2)n1 | 2.3% | -29.0% | 2.7% | -8.4% | / | -28.5%
CC(=O)Nc1ccc(NC(=O)C2CCN(S(C)(=O)=O)CC2)cc1 | / | -1.0% | / | / | -2.5% | 1.2%
